PubChem BioAssay AID1159580 (chemical genetic matrix, 2015)
About 2,000 (36%) of roughly 5,500 compounds were called active. About 18% were inconclusive and are not listed. Some of the results follow. A number with no mark means an inactive call. No stated cut-off is given here; in the data, active means normalized growth mostly below about 0.91 (no sharp cut-off); inconclusive means no clear call, values can overlap the other calls; inactive means mostly above about 0.92.

Experiment: chemical genetic growth profiling, strain panel (AID 1159580);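 further: tested at 20 µM; growth read once vehicle control cultures reached saturation at 30 °C; 1 = growth at the plate median or of vehicle wells; lower values mean less growth of the strain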
Conditions: S. cerevisiae deletion strains, growth OD
[1] = locus YDL101C, strain DUN1, active compounds read low
[2] = locus YHR030C, strain SLT2, active compounds read low

O=C1CSC(c2ccc(C(F)(F)F)cc2)N1c1ccc(C(F)(F)F)cc1 (stereo not drawn)
normalized growth (locus YAR019C, strain CDC15, active compounds read low): 0.998 | normalized growth (locus YBL105C, strain PKC1, active compounds read low): 1 | normalized growth (locus YBR135W, strain CKS1, active compounds read low): 0.997 | normalized growth (locus YBR136W, strain MEC1, active compounds read low): 1 | normalized growth (locus YBR160W, strain CDC28, active compounds read low): 1 | normalized growth (locus YDL017W, strain CDC7, active compounds read low): 1 | normalized growth (locus YDL028C, strain MPS1, active compounds read low): 0.999 | normalized growth [1]: 1 | normalized growth (locus YDL108W, strain KIN28, active compounds read low): 0.996 | normalized growth (locus YDL132W, strain cdc53, active compounds read low): 0.997 | normalized growth (locus YDL214C, strain PRR2, active compounds read low): 0.952 | normalized growth (locus YDR052C, strain DBF4, active compounds read low): 1.01 | normalized growth (locus YDR054C, strain cdc34, active compounds read low): 1 | normalized growth (locus YDR226W, strain ADK1, active compounds read low): 1 | normalized growth (locus YDR477W, strain SNF1, active compounds read low): 0.966 | normalized growth (locus YER123W, strain YCK3, active compounds read low): 0.911 | normalized growth (locus YER133W, strain GLC7, active compounds read low): 0.968 | normalized growth (locus YFL009W, strain cdc4, active compounds read low): 1 | normalized growth (locus YFL029C, strain CAK1, active compounds read low): 0.986 | normalized growth (locus YFR003C, strain YPI1, active compounds read low): 0.994 | normalized growth (locus YFR019W, strain FAB1, active compounds read low): 0.95 | normalized growth (locus YFR028C, strain CDC14, active compounds read low): 0.993 | normalized growth (locus YGR040W, strain KSS1, active compounds read low): 0.962 | normalized growth (locus YGR052W, strain FMP48, active compounds read low): 0.972 | normalized growth (locus YGR092W, strain DBF2, active compounds read low): 0.979 | normalized growth [2]: 0.878 | normalized growth (locus YHR079C, strain IRE1, active compounds read low): 0.897 | normalized growth (locus YHR082C, strain KSP1, active compounds read low): 0.936 | normalized growth (locus YHR205W, strain SCH9, active compounds read low): 0.885 | normalized growth (locus YIL147C, strain SLN1, active compounds read low): 1 | normalized growth (locus YJL095W, strain BCK1, active compounds read low): 0.933 | normalized growth (locus YJL128C, strain PBS2, active compounds read low): 0.939 | normalized growth (locus YJL157C, strain FAR1, active compounds read low): 0.976 | normalized growth (locus YJR016C, strain ILV3, active compounds read low): 1 | normalized growth (locus YJR066W, strain TOR1 (second series), active compounds read low): 0.951 | normalized growth (locus YJR066W, strain TOR1, active compounds read low): 0.936 | normalized growth (locus YKL048C, strain ELM1, active compounds read low): 0.968 | normalized growth (locus YKL067W, strain YNK1, active compounds read low): 0.946 | normalized growth (locus YKL101W, strain HSL1, active compounds read low): 0.923 | normalized growth (locus YKL193C, strain SDS22, active compounds read low): 1 | normalized growth (locus YKL203C, strain TOR2, active compounds read low): 1.02 | normalized growth (locus YLR113W, strain HOG1, active compounds read low): 0.829 (active) | normalized growth (locus YLR133W, strain CKI1, active compounds read low): 0.949 | normalized growth (locus YLR403W, strain SFP1, active compounds read low): 0.949 | normalized growth (locus YML070W, strain DAK1, active compounds read low): 0.924 | normalized growth (locus YMR001C, strain CDC5, active compounds read low): 1 | normalized growth (locus YMR205C, strain PFK2 (second series), active compounds read low): 0.942 | normalized growth (locus YMR277W, strain FCP1, active compounds read low): 0.999 | normalized growth (locus YNL006W, strain LST8, active compounds read low): 1 | normalized growth (locus YNL020C, strain ARK1, active compounds read low): 0.957 | normalized growth (locus YNL161W, strain CBK1, active compounds read low): 1.01 | normalized growth (locus YNL183C, strain NPR1, active compounds read low): 0.898 | normalized growth (locus YNL207W, strain RIO2, active compounds read low): 0.995 | normalized growth (locus YNL222W, strain SSU72, active compounds read low): 1 | normalized growth (locus YNL307C, strain MCK1 (second series), active compounds read low): 0.941 | normalized growth (locus YOL078W, strain AVO1, active compounds read low): 1.01 | normalized growth (locus YOL136C, strain PFK27, active compounds read low): 0.937 | normalized growth (locus YOR061W, strain CKA2, active compounds read low): 0.943 | normalized growth (locus YOR119C, strain RIO1, active compounds read low): 1.03 | normalized growth (locus YOR231W, strain MKK1, active compounds read low): 0.914 | normalized growth (locus YOR329C, strain SCD5, active compounds read low): 1 | normalized growth (locus YPL031C, strain PHO85, active compounds read low): 0.97 | normalized growth (locus YPL153C, strain RAD53, active compounds read low): 0.96 | normalized growth (locus YPL204W, strain HRR25, active compounds read low): 0.959 | normalized growth (locus YPL209C, strain IPL1, active compounds read low): 1.01 | normalized growth (locus YPL256C, strain CLN2, active compounds read low): 0.871 | normalized growth (locus YPR025C, strain CCL1, active compounds read low): 0.998 | normalized growth (locus YPR106W, strain ISR1, active compounds read low): 0.988 | normalized growth (locus YPR111W, strain DBF20, active compounds read low): 0.979 | normalized growth (strain NNK1, active compounds read low): 0.98 | normalized growth (strain TSCII, active compounds read low): 0.999

O=C1CSC(c2ccc(Cl)c(Cl)c2)N1c1ccc(F)cc1 (stereo not drawn)
normalized growth (locus YAL013W, strain DEP1, active compounds read low): 0.988 | normalized growth (locus YBR229C, strain ROT2, active compounds read low): 0.975 | normalized growth [1]: 0.964 | normalized growth (locus YDL134C, strain PPH21, active compounds read low): 0.886 (active) | normalized growth (locus YDR150W, strain NUM1, active compounds read low): 0.968 | normalized growth (locus YEL061C, strain CIN8, active compounds read low): 0.988 | normalized growth (locus YGR078C, strain PAC10, active compounds read low): 0.975 | normalized growth [2]: 0.95 | normalized growth (locus YHR087W, strain rtc3, active compounds read low): 0.985 | normalized growth (locus YJR043C, strain POL32, active compounds read low): 0.974 | normalized growth (locus YJR075W, strain HOC1, active compounds read low): 0.939 | normalized growth (locus YKL190W, strain CNB1, active compounds read low): 0.985 | normalized growth (locus YLR039C, strain RIC1, active compounds read low): 0.994 | normalized growth (locus YLR058C, strain SHM2 (second series), active compounds read low): 1 | normalized growth (locus YLR085C, strain ARP6, active compounds read low): 0.942 | normalized growth (locus YLR262C, strain YPT6, active compounds read low): 0.947 | normalized growth (locus YML094W, strain GIM5, active compounds read low): 0.95 | normalized growth (locus YMR219W, strain ESC1, active compounds read low): 0.994 | normalized growth (locus YMR263W, strain SAP30, active compounds read low): 0.989 | normalized growth (locus YNL153C, strain GIM3, active compounds read low): 0.962 | normalized growth (locus YNL298W, strain CLA4 (second series), active compounds read low): 0.93 | normalized growth (locus YNL322C, strain KRE1, active compounds read low): 0.988 | normalized growth (locus YNR030W, strain Alg12, active compounds read low): 0.906 | normalized growth (locus YOL006C, strain TOP1, active compounds read low): 0.889 | normalized growth (locus YPL055C, strain LGE1, active compounds read low): 0.971 | normalized growth (locus YPL241C, strain CIN2, active compounds read low): 0.977 | normalized growth (locus YPR135W, strain CTF4, active compounds read low): 0.85
